According to PubChem BioAssay AID1159580 (chemical genetic matrix, 2015):
The campaign covered roughly 5,500 compounds. About 2,000 (36%) were called active. Not shown: some 18% with an inconclusive outcome. Rule as the data show it: active = normalized growth mostly below about 0.91 (no sharp cut-off); inconclusive = no clear call, values can overlap the other calls; inactive = mostly above about 0.92. This is one part of the list.

Test: chemical genetic growth profiling, strain panel (AID 1159580);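 also: tested at 20 µM; growth read once vehicle control cultures reached saturation at 30 °C; 1 = growth at the plate median or of vehicle wells; lower values mean less growth of the strain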
Conditions: growth OD
[1] = S. cerevisiae deletion strains, locus YAL013W, strain DEP1, hits give low values
[2] = S. cerevisiae deletion strains, locus YBR229C, strain ROT2, hits give low values
[3] = S. cerevisiae deletion strains, locus YDL101C, strain DUN1, hits give low values
[4] = S. cerevisiae deletion strains, locus YEL061C, strain CIN8, hits give low values
[5] = S. cerevisiae deletion strains, locus YGR078C, strain PAC10, hits give low values
[6] = S. cerevisiae deletion strains, locus YHR030C, strain SLT2, hits give low values
[7] = S. cerevisiae deletion strains, locus YJR043C, strain POL32, hits give low values
[8] = S. cerevisiae deletion strains, locus YKL190W, strain CNB1, hits give low values
[9] = S. cerevisiae deletion strains, locus YLR039C, strain RIC1, hits give low values
[10] = S. cerevisiae deletion strains, locus YLR262C, strain YPT6, hits give low values
[11] = S. cerevisiae deletion strains, locus YMR263W, strain SAP30, hits give low values
[12] = S. cerevisiae deletion strains, locus YNL153C, strain GIM3, hits give low values
[13] = S. cerevisiae deletion strains, locus YOL006C, strain TOP1, hits give low values

Measured: normalized growth

CC(C)(C)NC(=O)N1CCN(c2nc3ccc(Cl)cc3s2)CC1
inactive: [1] 0.952 | [2] 0.979 | [3] 1 | S. cerevisiae deletion strains, locus YDR150W, strain NUM1, hits give low values 0.966 | [4] 0.943 | [5] 0.962 | S. cerevisiae deletion strains, locus YHR087W, strain rtc3, hits give low values 0.967 | [7] 0.976 | S. cerevisiae deletion strains, locus YJR075W, strain HOC1, hits give low values 0.981 | [8] 0.993 | [9] 0.82 | S. cerevisiae deletion strains, locus YLR058C, strain SHM2 (second series), hits give low values 1.02 | [10] 0.913 | S. cerevisiae deletion strains, locus YML094W, strain GIM5, hits give low values 0.908 | S. cerevisiae deletion strains, locus YMR219W, strain ESC1, hits give low values 1 | [11] 0.992 | [12] 0.943 | S. cerevisiae deletion strains, locus YNL322C, strain KRE1, hits give low values 1.03 | S. cerevisiae deletion strains, locus YNR030W, strain Alg12, hits give low values 0.902 | [13] 0.739 | S. cerevisiae deletion strains, locus YPL055C, strain LGE1, hits give low values 0.928 | S. cerevisiae deletion strains, locus YPR135W, strain CTF4, hits give low values 0.662 | S. cerevisiae strains, strain wild type, hits give low values 0.97
active: [6] 0.339 | S. cerevisiae deletion strains, locus YLR085C, strain ARP6, hits give low values 0.552 | S. cerevisiae deletion strains, locus YNL298W, strain CLA4 (second series), hits give low values 0.831 | S. cerevisiae deletion strains, locus YPL241C, strain CIN2, hits give low values 0.856

Nc1nc2[nH]c(=O)c(=O)[nH]c2c(=O)[nH]1
inactive: [1] 1.01 | S. cerevisiae deletion strains, locus YBR021W, strain FUR4, hits give low values 0.971 | [2] 0.998 | S. cerevisiae deletion strains, locus YCL029C, strain bik1, hits give low values 1.03 | S. cerevisiae deletion strains, locus YDL035C, strain GPR1, hits give low values 1.01 | S. cerevisiae deletion strains, locus YDL074C, strain BRE1, hits give low values 1.01 | [3] 1 | S. cerevisiae deletion strains, locus YDL134C, strain PPH21, hits give low values 1.02 | S. cerevisiae deletion strains, locus YDL185W, strain tfp1, hits give low values 1.01 | S. cerevisiae deletion strains, locus YDL192W, strain arf1, hits give low values 0.995 | S. cerevisiae deletion strains, locus YDR101C, strain arx1, hits give low values 0.987 | S. cerevisiae deletion strains, locus YDR162C, strain NBP2, hits give low values 1.05 | S. cerevisiae deletion strains, locus YDR318W, strain mcm21, hits give low values 1.01 | S. cerevisiae deletion strains, locus YDR388W, hits give low values 1.01 | S. cerevisiae deletion strains, locus YDR502C, strain sam2, hits give low values 1.01 | [4] 1.01 | S. cerevisiae deletion strains, locus YER110C, hits give low values 1.01 | S. cerevisiae deletion strains, locus YER155C, strain BEM2, hits give low values 1.01 | S. cerevisiae deletion strains, locus YER167W, strain BCK2, hits give low values 1.01 | S. cerevisiae deletion strains, locus YGL078C, strain dbp3, hits give low values 1.01 | S. cerevisiae deletion strains, locus YGL086W, strain mad1, hits give low values 0.978 | S. cerevisiae deletion strains, locus YGL248W, strain PDE1, hits give low values 1.01 | [5] 1.01 | S. cerevisiae deletion strains, locus YGR135W, strain pre9, hits give low values 1.03 | S. cerevisiae deletion strains, locus YGR252W, strain gcn5, hits give low values 1.01 | [6] 1.01 | S. cerevisiae deletion strains, locus YHR079C, strain IRE1 (second series), hits give low values 1 | S. cerevisiae deletion strains, locus YHR094C, strain hxt1, hits give low values 1.01 | S. cerevisiae deletion strains, locus YHR129C, strain ARP1, hits give low values 1.01 | S. cerevisiae deletion strains, locus YHR200W, strain rpn10, hits give low values 0.992 | S. cerevisiae deletion strains, locus YIL066C, strain RNR3, hits give low values 1.02 | S. cerevisiae deletion strains, locus YIL073C, strain SPO22, hits give low values 1.04 | S. cerevisiae deletion strains, locus YIL125W, strain kgd1, hits give low values 1.01 | S. cerevisiae deletion strains, locus YIR030C, strain dcg1, hits give low values 1.01 | S. cerevisiae deletion strains, locus YJL095W, strain BCK1, hits give low values 1.02 | S. cerevisiae deletion strains, locus YJL134W, strain LCB3, hits give low values 1.02 | S. cerevisiae deletion strains, locus YJL168C, strain set2, hits give low values 1 | S. cerevisiae deletion strains, locus YJL187C, strain SWE1 (second series), hits give low values 1.01 | [7] 0.996 | S. cerevisiae deletion strains, locus YKL009W, strain mrt4, hits give low values 0.998 | S. cerevisiae deletion strains, locus YKL068W, hits give low values 1.01 | S. cerevisiae deletion strains, locus YKL085W, strain MDH1 (second series), hits give low values 1.02 | S. cerevisiae deletion strains, locus YKL085W, strain MDH1, hits give low values 1.02 | [8] 1.01 | S. cerevisiae deletion strains, locus YKR001C, strain vps1, hits give low values 1 | [9] 1.03 | S. cerevisiae deletion strains, locus YLR058C, strain SHM2, hits give low values 1.01 | S. cerevisiae deletion strains, locus YLR102C, strain apc9, hits give low values 1.01 | [10] 1.08 | S. cerevisiae deletion strains, locus YLR268W, strain sec22, hits give low values 1.02 | S. cerevisiae deletion strains, locus YLR330W, strain CHS5, hits give low values 1.01 | S. cerevisiae deletion strains, locus YLR342W, strain FKS1 (second series), hits give low values 0.973 | S. cerevisiae deletion strains, locus YLR371W, strain rom2, hits give low values 1.02 | S. cerevisiae deletion strains, locus YLR418C, strain cdc73, hits give low values 0.971 | S. cerevisiae deletion strains, locus YML016C, strain PPZ1, hits give low values 0.996 | S. cerevisiae deletion strains, locus YML032C, strain rad52, hits give low values 1.02 | S. cerevisiae deletion strains, locus YML124C, strain tub3, hits give low values 1.01 | S. cerevisiae deletion strains, locus YMR078C, strain ctf18, hits give low values 1 | S. cerevisiae deletion strains, locus YMR223W, strain ubp8, hits give low values 1.01 | [11] 1.01 | S. cerevisiae deletion strains, locus YMR307W, strain GAS1, hits give low values 1.02 | S. cerevisiae deletion strains, locus YNL067W, strain RPL9B, hits give low values 1.02 | S. cerevisiae deletion strains, locus YNL128W, strain TEP1, hits give low values 1.05 | [12] 1.01 | S. cerevisiae deletion strains, locus YNL233W, strain BNI4, hits give low values 1.03 | S. cerevisiae deletion strains, locus YNL250W, strain rad50, hits give low values 1.02 | S. cerevisiae deletion strains, locus YNL271C, strain bni1, hits give low values 1.01 | S. cerevisiae deletion strains, locus YNL298W, strain CLA4, hits give low values 1 | S. cerevisiae deletion strains, locus YNL307C, strain MCK1, hits give low values 1 | S. cerevisiae deletion strains, locus YNR052C, strain pop2, hits give low values 1.02 | [13] 1.01 | S. cerevisiae deletion strains, locus YOL012C, strain htz1 1.04 | S. cerevisiae deletion strains, locus YOL147C, strain pex11, hits give low values 1 | S. cerevisiae deletion strains, locus YOR061W, strain CKA2, hits give low values 1 | S. cerevisiae deletion strains, locus YOR069W, strain VPS5, hits give low values 1.01 | S. cerevisiae deletion strains, locus YOR136W, strain idh2, hits give low values 1.01 | S. cerevisiae deletion strains, locus YOR144C, strain elg1, hits give low values 1 | S. cerevisiae deletion strains, locus YOR184W, strain ser1, hits give low values 0.996 | S. cerevisiae deletion strains, locus YOR316C, strain cot1, hits give low values 1.01 | S. cerevisiae deletion strains, locus YPR119W, strain clb2, hits give low values 1.02 | S. cerevisiae deletion strains, locus YPR141C, strain kar3, hits give low values 1.01 | S. cerevisiae deletion strains, locus YPR163C, strain tif3, hits give low values 1.02 | S. cerevisiae deletion strains, locus YPR167C, strain met16, hits give low values 1.04 | S. cerevisiae deletion strains, strain wtn01, hits give low values 1
